Rows were chosen to be rich in hits. Some 12% of all compounds tested hit in one or more screens of this group.
ALDH1A1 block – qHTS Assay for Inhibitors of Aldehyde Dehydrogenase 1 (ALDH1A1); Aldehyde dehydrogenase 1A1 (Homo sapiens), P00352; Purified ALDH1A1, NADH fluorescence, propionaldehyde substrate; Potency, µM (highest dose often 75.3 µM), inactives show at the highest dose activity, negative = inhibition, usual class: inhibitors; 220,000 compounds, 7.3% hits; active means well fitted inhibition curve with a large enough effect, not every such curve was filed as active; inconclusive means small, poorly fitted or top-dose-only effect, or another doubt; inactive means no such curve, though single readings can be large or run the other way;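 further: plate controls were no enzyme wells and a reference inhibitor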
Target sequence (P00352 whole entry, looked up): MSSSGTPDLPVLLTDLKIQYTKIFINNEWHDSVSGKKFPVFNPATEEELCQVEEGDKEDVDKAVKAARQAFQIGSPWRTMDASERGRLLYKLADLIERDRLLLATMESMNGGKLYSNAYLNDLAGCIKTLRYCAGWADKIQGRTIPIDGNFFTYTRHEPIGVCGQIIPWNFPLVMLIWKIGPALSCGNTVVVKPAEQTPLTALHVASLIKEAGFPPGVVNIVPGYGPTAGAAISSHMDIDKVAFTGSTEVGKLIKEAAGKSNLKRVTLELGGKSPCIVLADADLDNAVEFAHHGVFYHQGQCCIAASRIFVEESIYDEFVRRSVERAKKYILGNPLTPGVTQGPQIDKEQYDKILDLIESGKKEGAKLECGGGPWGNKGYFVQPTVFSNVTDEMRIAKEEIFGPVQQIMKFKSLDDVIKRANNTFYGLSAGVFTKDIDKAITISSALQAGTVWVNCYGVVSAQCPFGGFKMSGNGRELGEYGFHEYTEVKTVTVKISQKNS
PLK1 PBD block – qHTS for Inhibitors of PLK1-PDB (polo-like kinase 1 - polo-box domain): Primary Screen. Serine/threonine-protein kinase PLK1 (Homo sapiens), P53350. Potency, µM, for the others: max response, negative = inhibition, most hits filed as inhibitors. Plk1 PBD binding of FITC phosphopeptide, fluorescence polarization. AID 720504, 2013. 360,000 compounds, 2.8% hits; further: series mostly up to about 57 µM; nearly all actives have a fitted effect of over 65% in size
VP16 counter – VP16 counterscreen qHTS for inhibitors of ROR gamma transcriptional activity; Drosophila S2 Gal4-VP16 UAS-luciferase, luminescence, 20 h; Potency, µM (series often up to 53.6 µM), without a hit: at the top dose activity, negative = inhibition, actives largely listed as inhibitors; 310,000 compounds, 3.5% hits;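 further: Gal4-VP16 expression switched on by copper sulfate through the metallothionein promoter; nearly all actives have a fitted effect of over 50% in size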
RORgamma inh – qHTS for inhibitors of ROR gamma transcriptional activity | Nuclear receptor ROR-gamma (Mus musculus), P51450 | Drosophila S2 Gal4-RORgamma UAS-luciferase reporter, 20 h | Potency, µM (highest dose often 53.6 µM), for the others: at the highest dose activity change, negative = inhibition, most hits filed as inhibitors | 310,000 compounds, 5.4% hits | AID 2551, 2010; further: nearly all actives have a fitted effect of over 60% in size
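Drosophila Schneider cells stably carrying a metallothionein-driven Gal4 DBD–ROR gamma fusion and a UAS-Photinus luciferase reporter were exposed to compound for 1 hr, then induced with copper sulfate (700 uM final) for 20 hr at ambient temperature before luminescence reading.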
Sfp PPTase inh – qHTS Assay for Inhibitors of Bacillus subtilis Sfp phosphopantetheinyl transferase (PPTase); Biochemical Sfp PPTase activity, qHTS; 310,000 compounds, 3.5% hits; 4'-phosphopantetheinyl transferase ffp (Bacillus subtilis), Q9F4F7; Potency, µM, for inactives: largest response in the series, negative = inhibition, usual class: inhibitors;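 further: the enzyme is Sfp with the accession as filed and its product quenches rhodamine fluorescence; 0% = enzyme reaction without inhibitor and -100% = no enzyme wells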
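Buffer: 50 mM Hepes-Na pH 7.6, 10 mM MgCl2, 0.01% Nonidet P-40, 0.01% BSA. Enzyme 15 nM, pre-exposed to compound 15 min; substrates then added and fluorescence change tracked over 30 min.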
Active calls of the source: *; ? = inconclusive; nt = no result given; [ ] = another dose, or the depositor's remark. Unless noted, the call rests on the fitted dose curve; in most records, active means well fitted curve in the direction sought with a large enough effect; inconclusive means small, poorly fitted or top-dose-only effect, or another doubt; inactive means no such curve, though single readings can be large; an effect the other way counts as inactive or inconclusive. Unless noted, on the % scale 0 is the no-effect control and ±100 the full control effect; potency means the concentration at half of the fitted maximal effect.

SMILES	ALDH1A1 block	PLK1 PBD block	VP16 counter	RORgamma inh	Sfp PPTase inh
Cc1ccc(Nc2nc3ccccc3[nH]2)nc1	5%	1%	5µM*	5µM*	-17%
COC(=O)c1ccc(C(NC(=O)OCc2ccccc2)/C(C)=C/[C@@H](C)C(=O)NCCN2CCOCC2)cc1 (some centres undefined)	-5%	nt	1%	-22%	25%
Cc1ccc(NS(=O)(=O)c2coc(C(N)=O)c2)cc1F	nt	24µM*	-1%	15%	5%
Cc1ccc(C)c(-n2c3nc(=O)[nH]c(=O)c-3cc3cc([N+](=O)[O-])ccc32)c1	?	7.5µM*	11µM*	10µM*	50µM*
COC(=O)[C@H](Cc1ccccc1)NC(=O)[C@]1(C)C[C@H]1[C@H](NC(=O)OCc1ccccc1)c1ccccc1	?	nt	-2%	9%	9%
COc1ccc(OC)c2c1sc(=NC(=O)C(C)C)n2C	?	-11%	20µM*	0%	5%
O=C(O)CC1(C(=O)O)CCCCC1	1%[13.5 µM]	nt	nt	nt	nt
COc1cc(CNC(=O)c2cc(-c3cc(F)ccc3OCC3CCCO3)n[nH]2)cc(OC)c1 (centres undefined)	nt	-4%	nt	nt	nt
COc1ccc(C(=O)c2ccc(N3CCN(C4CC(=O)NC4=O)CC3)cc2)cc1F (centres undefined)	8.9µM*	-2%	-10%	35%	-7%
Brc1ccc(Cn2c(-c3cncs3)nc3ccccc32)cc1	7%	3%	6.3µM*	?	-2%
C=CCNc1sc(C(=O)c2ccccc2)c(N)c1-c1nc2ccccc2s1	2%	17µM*	16µM*	4.5µM*	20µM*
O=c1cc(-c2ccc(O)cc2)oc2c(O)c(O)c(O)c(O)c12	-3%	-25%	-5%	-19%	4.5µM*
COc1ccccc1NC(=S)N(CCCN1CCOCC1)Cc1cccs1	-16%	-15%	-7%	11%	6%
CN1CCN(c2ncc3ncc(=O)n(C4CC4)c3n2)CC1	?	nt	-23%	12%	3%
COCCn1c(=O)c(-c2cccs2)nc2cnc(N3CCOCC3)nc21	?	nt	4%	24%	15%
CC(C)C(C=Cc1ccccc1)=NNS(=O)(=O)c1ccccc1	nt	-5%	nt	nt	nt
COc1ccc(C[C@H]2CN3C(=NC[C@@H]3Cc3ccccc3)N2CCNC(=O)c2ccc(C)c(Br)c2)cc1	?	?	?	?	32µM*
COC(=O)Cc1ccc(NC(=O)c2ccc3c(c2)C(=O)N(Cc2cccnc2)C3=O)cc1	nt	-18%	?	15%	1%
CCC(=O)N(Cc1ccco1)c1nc(C(=O)Nc2ccc(Cl)cc2)c(C)s1	22µM*	?	-8%	?	20µM*
CCC1=C[C@@H]2CN(C1)Cc1c([nH]c3ccccc13)[C@@](C(=O)OC)(c1cc3c(cc1OC)N(C)[C@@H]1[C@@](O)(C(=O)OC)[C@H](OC(C)=O)[C@]4(CC)C=CCN5CC[C@]31[C@@H]54)C2	nt	nt	-8%	9%	71µM*
S=c1[nH]c2ccccc2n2cccc12	?	-7%	5.6µM*	0.89µM*	11%
O=C1CCCCC1C(O)(C(=O)c1ccccc1)c1ccccc1 (centres undefined)	nt	-10%	nt	nt	nt
O=C(CCn1c(=S)oc2ccccc21)Nc1cccc(O)c1	?	2%	-1%	38%	9%
O=C(Nc1ncccn1)c1ccc([N+](=O)[O-])cc1[N+](=O)[O-]	nt	0%	nt	nt	nt
CCOC(=O)C1CCN(S(=O)(=O)c2cccc(-c3cn4cccnc4n3)c2)CC1	?	?	?	43%	22%
SMILES	ALDH1A1 block	PLK1 PBD block	VP16 counter	RORgamma inh	Sfp PPTase inh
CC(=O)N1CCC2(CCCN(C(=O)Nc3cccc(F)c3)C2)CC1	7%	nt	-2%	-37%	6%
C[C@@H](NC(=O)/C(C#N)=C/c1ccc(O)c(O)c1)c1ccccc1	-7%	-16%	?	?	-28%
Cc1cc(Br)c(NC(=O)CN2C(=O)NC3(CCOc4ccccc43)C2=O)c(Br)c1 (centres undefined)	nt	-5%	nt	nt	nt
S=C(N/N=C/c1ccco1)NC1CC2CCC1C2 (centres undefined)	nt	-6%	2.2µM*	0.56µM*	15%
Cc1cc2cc(C=O)c(Cl)nc2cc1C	16%	-9%	-8%	13%	32µM*
Cc1ccccc1CNS(=O)(=O)c1c(C)[nH]c(C)c1C(=O)N1CCCCC1	nt	27µM*	1%	-19%	14%
COCCNc1nc2c(c(=O)n(C)c(=O)n2C)n1Cc1cccc(C(F)(F)F)c1	15%	-6%	3.2µM*	-14%	-7%
CC1CN(S(=O)(=O)c2ccc(C(=O)Nc3nnc(-c4ccc5c(c4)CCCC5)o3)cc2)CC(C)O1 (centres undefined)	?	?	0.89µM*	0.11µM*	2%
Cc1cccc2c1N(CCCOc1ccc(C(C)(C)C)cc1)C(=O)C2=O	0.089µM*	?	?	-38%	?
COC(=O)c1ccc(NC(=S)NC2CC2)cc1	-4%	-15%	27%	?	2%
O=C(O)/C=C\C(=O)Nc1ccc(N2CCN(c3ccc(F)cc3)CC2)cc1	8.9µM*	-7%	-13%	8%	?
CN(C)S(=O)(=O)c1cccc(NC(=O)c2cc([N+](=O)[O-])ccc2N2CCCCC2)c1	nt	-3%	nt	nt	nt
FC(F)(F)c1ccccc1/C=N/Nc1ccccn1	-2%	-2%	-2%	?	79µM*
CC(C)CNC(=O)C1C(=O)Nc2ccccc2C(=O)N1C(C)(C)C (centres undefined)	nt	-7%	nt	nt	nt
Cc1cccc(-n2nnnc2-c2cnccc2C(F)(F)F)c1C	16µM*	?	7%	41%	-24%
CN(Cc1ccccc1)S(=O)(=O)c1ccc(Cl)c(C(=O)N2CCOCC2)c1	nt	-1%	nt	nt	nt
Cc1ccc(S(=O)(=O)CCC(=O)OCC(=O)N(C)c2ccccc2)cc1	nt	3%	nt	nt	nt
S=c1[nH]nc(CSCCOc2ccc(Cl)cc2Cl)o1	0.1µM*	-23%	3.2µM*	4µM*	2%
CCN(CC)c1ccc(/C=N/NC(=O)c2nnn(-c3nonc3N)c2CN(C)C2CCCCC2)cc1	nt	-14%	nt	nt	nt
CCc1ccc(NC(=O)CC2C(=O)N(c3cccc(C)c3)C(=O)N2C2CC2)cc1 (centres undefined)	11µM*	-2%	18%	27%	14%
Cn1cc(C(=O)N/N=C/C2=C(N3CCOCC3)C(=C/c3ccc([N+](=O)[O-])cc3)/CC2)ccc1=O	nt	-1%	nt	nt	nt
CS(=O)(=O)CCCCN=C=S	?	nt	-16%	13µM*	?
S=C(NCc1ccc2c(c1)OCO2)NC1CC1	-9%	-3%	?	13µM*	0%
C=C(C)CNC(=S)N/N=C/c1ccc([N+](=O)[O-])cc1	2%	7%	4.5µM*	1.1µM*	-9%
O=C1CN(C(=O)COC(=O)CCc2ccccc2O)c2ccccc2N1	nt	0%	nt	nt	nt
C/C(N=NC(=[SH+])SCc1ccccc1)=C1\C=CC=CN1.[Cl][Cu]	2.5µM*	nt	nt	nt	nt
O=CN1CCN(C(C(=O)NC2CCCCC2)c2cc3c(cc2[N+](=O)[O-])OCO3)CC1 (centres undefined)	5µM*	3%	-8%	-13%	?
